# Reference: PubChem BioAssay AID1851 (National Center for Advancing Translational Sciences (NCATS), 2009)
# Several values for one entry are separate records, joined by “and”; a condition that tells them apart may be missing. Equal values may be shown once. Screen size: about 16,000 compounds; about 5,700 (36%) were called active. Inconclusive results (about 24%) are left out. Calls follow the shape of the dose curve; as a rule, active = well fitted curve in the direction sought with a large enough effect; inconclusive = small, poorly fitted or top-dose-only effect, or effect the other way; inactive = no such curve, though single readings can be large or run the other way. The list shows a part of the results.
# Biological target: Cytochrome P450 1A2 (Homo sapiens) (UniProt P05177)
# Experiment: Cytochrome panel assay with activity outcomes
# Details: recombinant CYP, pro-luciferin dealkylation, luminescence, p450-cyp1a2; series mostly up to 57.1 µM
# % is scaled to controls: 0 for no effect and ±100 for the full control effect.
# Chain of Cytochrome P450 1A2 (Homo sapiens) (P05177 whole entry, looked up): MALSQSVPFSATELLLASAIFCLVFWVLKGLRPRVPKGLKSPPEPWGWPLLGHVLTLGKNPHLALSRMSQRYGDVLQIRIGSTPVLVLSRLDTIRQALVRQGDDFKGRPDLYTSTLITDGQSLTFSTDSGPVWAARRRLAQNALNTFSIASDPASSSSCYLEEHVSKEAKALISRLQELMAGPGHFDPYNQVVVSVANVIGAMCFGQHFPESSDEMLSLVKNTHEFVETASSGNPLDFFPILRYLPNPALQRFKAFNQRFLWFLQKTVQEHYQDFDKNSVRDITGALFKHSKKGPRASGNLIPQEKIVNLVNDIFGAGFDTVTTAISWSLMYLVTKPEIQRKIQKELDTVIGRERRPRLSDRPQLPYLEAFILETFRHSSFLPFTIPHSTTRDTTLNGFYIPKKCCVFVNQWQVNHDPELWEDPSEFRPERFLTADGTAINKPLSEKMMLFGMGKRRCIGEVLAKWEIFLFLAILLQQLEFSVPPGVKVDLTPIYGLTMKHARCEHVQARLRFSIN
SMILES,"activity, negative = inhibition",AC50
CCC[C@H](Sc1nc(N)nc2nc[nH]c12)C(=O)O,-9.79% [at 11.4 µM] (inactive),–
CCOC(=O)Nc1ccc2c(c1)N(C(=O)CCN1CCOCC1)c1ccccc1S2,-7.96% [at 25.6 µM] (inactive),–
CN(Cc1ccco1)c1ncnc2ccc(-c3ccoc3)cc12,–,2.51 µM (active)
O=C1C[C@@H](O)[C@@H](O)[C@H]2[C@@H]3C(=O)N(Cc4ccccc4)C(=O)[C@@H]3CC[C@H]12,7.93% [at 11.4 µM] (inactive) and -5.24% [at 11.4 µM] (inactive),–
Cc1nc(-c2cccnc2)sc1C(N)=O,–,14.1 µM (active)
O=C(CN1CCN(S(=O)(=O)c2ccc(F)cc2)CC1)Nc1ccc(Cl)c(C(F)(F)F)c1,–,inactive
CC(C)(C)NS(=O)(=O)c1ccc(NC(=O)C(Sc2ccccc2)c2ccccc2)cc1 (stereo unspecified),–,inactive
O=C1CN=C(Nc2ccccc2)N1Cc1cccs1,–,12.6 µM (active)
COc1ccccc1CNc1cc(-c2cccnc2)ncn1,–,1 µM (active)
Cc1ccccc1-c1nc(N(C)Cc2ccco2)c2ccccc2n1,–,1.58 µM (active)
O=C(NCCc1ccc(O)cc1)c1ccc(Cl)cc1,–,14.1 µM (active)
Cc1ccnc(NS(=O)(=O)c2ccc(N=[N+]=[N-])cc2)n1,-6.01% [at 11.4 µM] (inactive),–
Cc1sc(NC(=O)c2ccccc2)c(C(=O)NCCN(C)C)c1C,–,11.2 µM (active)
COC(=O)C/C=C\[C@@H](C)[C@@H](/C=N\O[C@@H](C)CN1CCCc2nc(C)c(C)cc21)OC,-0.522% [at 11.4 µM] (inactive),–
CCC(=O)Nc1ccc(NC(=O)CSc2nnnn2-c2cccnc2)cc1C,–,inactive
c1ccc2c(-c3c[nH]c4ccccc34)c3ccccc3nc2c1,–,3.16 µM (active)
CCN1C(=O)[C@H]2[C@@H]3[C@H](O)[C@H](O)CC(=O)[C@H]3CC[C@H]2C1=O,-11.3% [at 11.4 µM] (inactive) and -4.71% [at 11.4 µM] (inactive),–
Cc1csc(NC(=O)Cc2c[nH]c3ccccc23)n1,–,11.2 µM (active)
CC(=O)N[C@@H]1CONC1=O,-16.9% [at 11.4 µM] (inactive),–
N#Cc1ccccc1-c1cncnc1NCc1cccnc1,–,0.0631 µM (active)
Nc1c(S(N)(=O)=O)cc(S(N)(=O)=O)cc1S(N)(=O)=O,-11.6% [at 11.4 µM] (inactive),–
